Source: PubChem BioAssay (Tox21)
Inconclusive results are not listed. Calls of active or inactive are those of the source. Calls come from the whole dose curve; as a rule, active = well fitted activation curve with a large enough effect; inconclusive = small, poorly fitted or top-dose-only effect; inactive = flat fitted curve, though single readings scatter.

Assay: qHTS assay to identify small molecule phospholipidosis (PLD) inducers (AID 1259344)
Conditions: HepG2 phospholipidosis, LipidTOX Red imaging, 24 h; series mostly up to 38.3 µM; PLD induction: at the top concentration
Description: National Center for Advancing Translational Sciences [NCATS]
Drug-induced Phospholipidosis (PLD) caused by cationic amphiphilic drugs is characterized by the appearance of unicentric or multicentric-lamellar bodies when viewed under electron microscope. Electron microscopy is the gold standard method for PLD detection, however, this method is time-consuming and labor intensive, making it unsuitable for evaluating a large set of compounds. A cell-based phospholipidosis assay has been developed using the LipidTox reagent in HepG2 cells and miniaturized into a 1536-well plate format. Drug induced phospholipid accumulation is stained with the LipidTox dyes in red color which then is determined using an automated high content screening system.
HepG2 cells are dispensed at 900 cells/3 uL/well into Collagen I-coated 1536-well black-wall/clear-bottom assay plates (Greiner Bio-One, Monroe, NC) using the Multidrop Combi 8 channel dispenser (Thermo Fisher, Waltham, MA, USA). The assay plates are incubated at 37 C for 4 hours to allow the cell attachment. 3 uL of 1:500 LipidTOX Red dye is added using the dispenser, and then 23 nL compounds are added via a Wako Pintool station (Wako Automation, San Diego, CA). Amiodarone, a known PLD inducer, was used as a positive control and DMSO was used as a negative control. The assay plates were then incubated at 37 C for 24 hours.
For fixations, 4 uL of 8% paraformaldehyde fixative solution containing 10 ug/mL Hoechst 33342 in Dulbecco's phosphate-buffered saline (DPBS) is added using a Kalypsys washer/dispenser (Kalypsys, San Diego, CA, USA). After incubation at room temperature for 30 min, the assay plates are washed once with DPBS using a Kalypsys washer/dispenser. The assay plates are then sealed and stored at 4 C before imaging. The fluorescence intensities (595 nm excitation, 615 nm emission for LipidTOX; 352 nm excitation, 461 nm emission for Hoechst 33342) are measured using an ImageXpress Micro Widefield High Content Screening System (Molecular Devices, Sunnyvale, CA, USA) with a 20x Plan Fluor objective. Images are acquired for one site in each well and analyzed with the MetaXpress software (Molecular Devices) using the Transfluor module. Several algorithmic outputs, such as pit count per well, pit count per cell, pit integrated intensity per well, and pit integrated intensity per cell, are used for quantitative image analysis for PLD.
% is set by controls: 0 for no effect and ±100 for the full control effect.

| Structure (SMILES) | PLD induction | Potency |
| --- | --- | --- |
| CC(Cc1ccccc1)NCCn1cnc2c1c(=O)n(C)c(=O)n2C (stereo not given) | 5.66% [at 78.4 µM] (inactive) | – |
| Cc1ccc(Cl)c(O)c1 | 2.68% (inactive) | – |
| ClC1=C(Cl)C2(Cl)C(CBr)CC1(Cl)C2(Cl)Cl (stereo not given) | 1.38% (inactive) | – |
| C[C@H](CN1CCOCC1)C(C(=O)N1CCCC1)(c1ccccc1)c1ccccc1 | 13.1% [at 78.4 µM] (inactive) | – |
| C=C1CC[C@@]2(O)[C@H]3Cc4ccc(O)c5c4[C@@]2(CCN3CC2CC2)[C@H]1O5 | -0.458% (inactive) | – |
| C=C1C[C@@H]2[C@H](CC[C@]3(C)C(=O)CC[C@@H]23)[C@@]2(C)C=CC(=O)C=C12 | 4.14% (inactive) | – |
| CCCN1CCC[C@@H]2Cc3nc(N)ncc3C[C@H]21 | 0.181% (inactive) | – |
| CC(C)(O)C(Cl)(Cl)Cl | -0.042% (inactive) | – |
| CCN(CC)CCOC(=O)C(O)(c1ccccc1)c1ccccc1 | 0.871% (inactive) | – |
| O=C1C2CC=CCC2C(=O)N1SC(Cl)(Cl)Cl (stereo not given) | -2.02% (inactive) | – |
| CCCN1CCC[C@@H]2Cc3[nH]ncc3C[C@H]21 | -0.117% (inactive) | – |
| CCN[C@H](C)Cc1cccc(C(F)(F)F)c1 | 9.57% [at 78.4 µM] (inactive) | – |
| CCOC(=O)CC(SP(=S)(OC)OC)C(=O)OCC (stereo not given) | – | inactive |
| NCC1(CC(=O)O)CCCCC1 | -0.0921% [at 15.5 µM] (inactive) | – |
| CC(C)(C)c1cc(O)ccc1O | – | inactive |
| C[C@H](N)C(=O)c1ccccc1 | – | inactive |
| CC(C)(C)NC[C@H](O)c1ccc(O)cc1Cl | -1.41% (inactive) | – |
| CC[C@@H](CO)NC(=O)[C@@H]1C=C2c3cccc4[nH]cc(c34)C[C@H]2N(C)C1 | 16.3% (inactive) | – |
| Cc1ccc2c(c1)C1CN(C)CCC1N2 (stereo not given) | -0.172% (inactive) | – |
| CN(C)CCc1c[nH]c2cccc(OP(=O)(O)O)c12 | -3.47% [at 78.4 µM] (inactive) | – |

| Structure (SMILES) | PLD induction | Potency |
| --- | --- | --- |
| CC(C)NCC(O)c1ccc([N+](=O)[O-])cc1 (stereo not given) | -0.155% (inactive) | – |
| Cc1ccc(S(=O)(=O)N[C@@H](CCCCN)C(=O)CCl)cc1 | 0.207% (inactive) | – |
| N[C@@H]1C[C@H]1c1ccccc1 | -0.0296% (inactive) | – |
| CCN[C@@H](C)Cc1ccccc1 | -3.21% [at 78.4 µM] (inactive) | – |
| O=c1[nH]oc2c1CCNC2 | -1.13% (inactive) | – |
| Cn1c(CCCC(=O)O)nc2cc(N(CCCl)CCCl)ccc21 | 1.32% (inactive) | – |
| COc1ccc(CN2CCNCC2)c(OC)c1OC | -2.45% [at 15.5 µM] (inactive) | – |
| CCC1(c2cccc(O)c2)CCCCN(C)C1 (stereo not given) | 4.64% [at 15.5 µM] (inactive) | – |
| C[C@@H](N)[C@@H](O)c1ccccc1 | -0.464% [at 15.5 µM] (inactive) | – |
| NC(=O)OCCCc1ccccc1 | 0.0801% (inactive) | – |
| COc1ccc2c(C(=O)c3ccc(Cl)cc3)c(C)n(CC(=O)O)c2c1 | -4.56% (inactive) | – |
| CCC(C(N)=O)N1CCCC1=O (stereo not given) | 2.26% (inactive) | – |
| CCC(=O)OC1(c2ccccc2)CCN(C)CC1 | -3.29% [at 19 µM] (inactive) | – |
| COc1cc(CC(C)N)cc(OC)c1OC (stereo not given) | -5.59% [at 78.4 µM] (inactive) | – |
| CCC1(CC)C(=O)C=CNC1=O | -1.03% (inactive) | – |
| CC(C)(N)Cc1ccc(Cl)cc1 | 13.4% (inactive) | – |
| Oc1ccc2c3c1O[C@H]1[C@@H](O)C=C[C@H]4[C@@H](C2)NCC[C@@]341 | 8.05% [at 78.4 µM] (inactive) | – |
| CC1N=C(N)OC1c1ccccc1 (stereo not given) | 7.35% [at 78.4 µM] (inactive) | – |
| CCC1(c2ccccc2)CCC(=O)NC1=O (stereo not given) | 0.475% (inactive) | – |
| N#CN | -0.408% (inactive) | – |
